# Publication PMC7862700, “An all-to-all approach to the identification of sequence-specific readers for epigenetic DNA modifications on cytosine”
# Experiments:
# Experiment in all cases: DAPPL (digital affinity profiling via proximity ligation, sequencing); 10 mM Tris-HCl pH 7.5, 50 mM NaCl, 1 mM DTT, 4% glycerol, room temperature, 30 min; GST-TFs on glutathione beads, 16-mer random dsDNA library, 0.1% formaldehyde crosslink after washing; high values mean tight binding
# [1] = target: T1, FLI1 (Homo sapiens, UniProt Q01543 1-452); conditions: protein: recombinant; tags: N-terminal GST; dsDNA, one strand shown
# T1 sequence: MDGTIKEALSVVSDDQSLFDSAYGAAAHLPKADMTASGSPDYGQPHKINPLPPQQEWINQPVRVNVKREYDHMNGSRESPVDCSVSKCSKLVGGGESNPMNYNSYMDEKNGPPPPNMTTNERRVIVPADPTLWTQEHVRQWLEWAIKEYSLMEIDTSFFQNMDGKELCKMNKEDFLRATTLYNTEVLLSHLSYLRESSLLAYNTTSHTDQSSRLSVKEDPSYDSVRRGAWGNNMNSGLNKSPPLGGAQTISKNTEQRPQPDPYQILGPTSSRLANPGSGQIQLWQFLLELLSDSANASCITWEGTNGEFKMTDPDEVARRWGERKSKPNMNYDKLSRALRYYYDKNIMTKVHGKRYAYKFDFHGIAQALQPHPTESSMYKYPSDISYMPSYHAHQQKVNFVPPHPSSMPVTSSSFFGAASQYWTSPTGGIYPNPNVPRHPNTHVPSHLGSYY
# Summary of the method: (§1)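 Binding signal is defined as a hexamer's read frequency for one factor over its frequency for the tag-only sample. To obtain reads, GST-fused human transcription factors were expressed in yeast, captured on glutathione beads, barcoded with DNA and pooled with that sample. Pools met 200 nmole of a 16-mer random double-stranded DNA library in Tris/NaCl/DTT/glycerol buffer for 30 min at room temperature before washing, 0.1% formaldehyde crosslinking, proximity ligation (BsaI/T4 ligase, 1 h, 37 °C), PCR and Illumina NextSeq500 sequencing.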
# [2] = target: T2, ELK1 (Homo sapiens, UniProt P19419 1-428); conditions: protein: recombinant; tags: N-terminal GST; dsDNA, one strand shown
# T2 sequence: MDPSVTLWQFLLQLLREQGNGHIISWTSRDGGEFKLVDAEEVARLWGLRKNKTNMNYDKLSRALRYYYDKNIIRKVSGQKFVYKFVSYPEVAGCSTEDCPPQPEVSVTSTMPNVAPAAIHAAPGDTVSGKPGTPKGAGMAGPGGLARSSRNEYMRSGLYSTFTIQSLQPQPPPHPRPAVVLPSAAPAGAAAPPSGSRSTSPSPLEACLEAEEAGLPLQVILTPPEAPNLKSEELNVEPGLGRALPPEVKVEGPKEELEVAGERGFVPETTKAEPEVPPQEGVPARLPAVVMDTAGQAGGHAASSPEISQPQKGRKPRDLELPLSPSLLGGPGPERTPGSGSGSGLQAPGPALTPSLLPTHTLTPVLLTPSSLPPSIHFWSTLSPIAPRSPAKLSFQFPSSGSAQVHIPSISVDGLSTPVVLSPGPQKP
# Summary of the method: as §1
# [3] = target: T3, GABPA (Homo sapiens, UniProt Q06546 1-454); conditions: protein: recombinant; tags: N-terminal GST; dsDNA, one strand shown
# T3 sequence: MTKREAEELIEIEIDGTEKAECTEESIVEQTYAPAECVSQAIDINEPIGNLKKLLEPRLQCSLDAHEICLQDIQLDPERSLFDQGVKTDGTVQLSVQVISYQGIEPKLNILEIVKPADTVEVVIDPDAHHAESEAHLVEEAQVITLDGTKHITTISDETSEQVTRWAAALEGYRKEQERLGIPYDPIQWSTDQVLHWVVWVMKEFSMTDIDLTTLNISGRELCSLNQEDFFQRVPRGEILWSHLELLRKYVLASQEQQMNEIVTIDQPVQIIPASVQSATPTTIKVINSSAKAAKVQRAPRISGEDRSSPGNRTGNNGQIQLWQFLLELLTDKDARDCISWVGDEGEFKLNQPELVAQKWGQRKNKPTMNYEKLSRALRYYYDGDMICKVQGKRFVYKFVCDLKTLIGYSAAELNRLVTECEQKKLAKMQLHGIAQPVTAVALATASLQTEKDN
# Summary of the method: as §1
# [4] = target: T4, ERG (Homo sapiens, UniProt P11308 1-479); conditions: protein: recombinant; tags: N-terminal GST; dsDNA, one strand shown
# T4 sequence: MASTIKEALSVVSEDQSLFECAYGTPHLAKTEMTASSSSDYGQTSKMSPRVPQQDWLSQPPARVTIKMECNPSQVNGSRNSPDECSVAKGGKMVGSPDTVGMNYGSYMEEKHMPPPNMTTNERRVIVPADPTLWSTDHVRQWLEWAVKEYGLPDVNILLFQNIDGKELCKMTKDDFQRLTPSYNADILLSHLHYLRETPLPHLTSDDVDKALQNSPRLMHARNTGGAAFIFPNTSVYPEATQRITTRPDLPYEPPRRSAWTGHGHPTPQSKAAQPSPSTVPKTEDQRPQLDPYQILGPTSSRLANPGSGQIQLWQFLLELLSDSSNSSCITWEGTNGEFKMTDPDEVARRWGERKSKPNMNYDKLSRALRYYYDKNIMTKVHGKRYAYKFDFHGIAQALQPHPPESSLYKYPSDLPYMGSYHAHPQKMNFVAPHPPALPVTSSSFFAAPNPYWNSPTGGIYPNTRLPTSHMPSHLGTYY
# Summary of the method: as §1
# [5] = target: ELF1 (Homo sapiens, UniProt P32519 1-619); conditions: protein: recombinant; tags: N-terminal GST; dsDNA, one strand shown
# Chain of ELF1 (P32519 whole entry): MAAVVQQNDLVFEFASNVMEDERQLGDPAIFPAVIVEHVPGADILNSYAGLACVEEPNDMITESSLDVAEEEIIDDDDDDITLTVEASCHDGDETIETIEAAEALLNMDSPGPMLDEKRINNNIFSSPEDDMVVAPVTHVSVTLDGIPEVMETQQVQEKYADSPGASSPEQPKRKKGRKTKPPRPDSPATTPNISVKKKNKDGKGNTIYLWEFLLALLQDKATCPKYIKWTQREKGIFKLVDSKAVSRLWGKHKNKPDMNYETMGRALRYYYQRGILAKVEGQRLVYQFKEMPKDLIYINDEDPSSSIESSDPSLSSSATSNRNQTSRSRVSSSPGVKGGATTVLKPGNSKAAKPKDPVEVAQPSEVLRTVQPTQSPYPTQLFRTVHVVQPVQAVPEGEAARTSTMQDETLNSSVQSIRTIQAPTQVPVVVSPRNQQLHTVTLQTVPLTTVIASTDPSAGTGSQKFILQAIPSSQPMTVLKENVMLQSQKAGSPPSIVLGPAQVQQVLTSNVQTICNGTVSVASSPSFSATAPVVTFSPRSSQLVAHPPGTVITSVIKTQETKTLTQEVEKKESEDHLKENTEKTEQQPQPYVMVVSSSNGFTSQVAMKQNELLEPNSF
# Summary of the method: as §1
# [6] = target: T5, EHF (Homo sapiens, UniProt Q9NZC4 1-300); conditions: protein: recombinant; tags: N-terminal GST; dsDNA, one strand shown
# T5 sequence: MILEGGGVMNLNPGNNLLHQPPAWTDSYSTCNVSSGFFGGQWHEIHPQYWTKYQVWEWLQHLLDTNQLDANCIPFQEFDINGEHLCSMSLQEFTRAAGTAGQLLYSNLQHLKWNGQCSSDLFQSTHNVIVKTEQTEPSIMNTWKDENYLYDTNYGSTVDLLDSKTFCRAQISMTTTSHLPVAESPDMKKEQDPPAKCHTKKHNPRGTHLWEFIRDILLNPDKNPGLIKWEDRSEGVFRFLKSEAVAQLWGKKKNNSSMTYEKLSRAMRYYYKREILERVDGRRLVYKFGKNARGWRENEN
# Summary of the method: as §1
# [7] = target: SPI1 (Homo sapiens, UniProt P17947 1-270); conditions: protein: recombinant; tags: N-terminal GST; dsDNA, one strand shown
# Summary of the method: as §1
# [8] = target: SPIB (Homo sapiens, UniProt Q01892 1-262); conditions: protein: recombinant; tags: N-terminal GST; dsDNA, one strand shown
# Chain of SPIB (Q01892 whole entry): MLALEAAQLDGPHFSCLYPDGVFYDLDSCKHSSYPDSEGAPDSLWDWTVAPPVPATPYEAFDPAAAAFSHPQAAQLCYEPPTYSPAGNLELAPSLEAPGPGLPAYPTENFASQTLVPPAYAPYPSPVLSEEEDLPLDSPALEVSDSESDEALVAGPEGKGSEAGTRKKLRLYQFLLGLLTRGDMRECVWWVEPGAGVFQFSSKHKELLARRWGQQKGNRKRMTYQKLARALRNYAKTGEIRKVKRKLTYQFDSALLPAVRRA
# Summary of the method: as §1
# [9] = target: T6, ELK3 (Homo sapiens, UniProt P41970 1-407); conditions: protein: recombinant; tags: N-terminal GST; dsDNA, one strand shown
# T6 sequence: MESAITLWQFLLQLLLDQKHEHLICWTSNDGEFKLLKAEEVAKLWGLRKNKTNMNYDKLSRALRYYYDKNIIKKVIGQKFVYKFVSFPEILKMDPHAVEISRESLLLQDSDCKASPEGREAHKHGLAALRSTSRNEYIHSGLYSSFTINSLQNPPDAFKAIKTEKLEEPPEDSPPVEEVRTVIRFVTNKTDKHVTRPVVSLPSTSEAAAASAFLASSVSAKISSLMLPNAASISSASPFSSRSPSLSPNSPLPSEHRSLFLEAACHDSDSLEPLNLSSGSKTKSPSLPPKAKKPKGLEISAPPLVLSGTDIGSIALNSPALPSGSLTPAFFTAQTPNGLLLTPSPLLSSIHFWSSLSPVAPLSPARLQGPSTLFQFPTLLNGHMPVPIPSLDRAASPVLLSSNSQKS
# Summary of the method: as §1
# [10] = target: T7, FEV (Homo sapiens, UniProt Q99581 1-238); conditions: protein: recombinant; tags: N-terminal GST; dsDNA, one strand shown
# T7 sequence: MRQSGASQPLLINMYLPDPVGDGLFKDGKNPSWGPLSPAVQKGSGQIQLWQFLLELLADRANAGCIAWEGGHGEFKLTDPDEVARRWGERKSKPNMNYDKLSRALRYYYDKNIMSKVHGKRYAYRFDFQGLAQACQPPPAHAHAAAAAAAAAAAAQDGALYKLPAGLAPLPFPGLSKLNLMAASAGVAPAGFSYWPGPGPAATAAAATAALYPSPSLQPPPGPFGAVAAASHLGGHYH
# Summary of the method: as §1
# [11] = target: ETV5 (Homo sapiens, UniProt P41161 1-510); conditions: protein: recombinant; tags: N-terminal GST; dsDNA, one strand shown
# Chain of ETV5 (P41161 whole entry): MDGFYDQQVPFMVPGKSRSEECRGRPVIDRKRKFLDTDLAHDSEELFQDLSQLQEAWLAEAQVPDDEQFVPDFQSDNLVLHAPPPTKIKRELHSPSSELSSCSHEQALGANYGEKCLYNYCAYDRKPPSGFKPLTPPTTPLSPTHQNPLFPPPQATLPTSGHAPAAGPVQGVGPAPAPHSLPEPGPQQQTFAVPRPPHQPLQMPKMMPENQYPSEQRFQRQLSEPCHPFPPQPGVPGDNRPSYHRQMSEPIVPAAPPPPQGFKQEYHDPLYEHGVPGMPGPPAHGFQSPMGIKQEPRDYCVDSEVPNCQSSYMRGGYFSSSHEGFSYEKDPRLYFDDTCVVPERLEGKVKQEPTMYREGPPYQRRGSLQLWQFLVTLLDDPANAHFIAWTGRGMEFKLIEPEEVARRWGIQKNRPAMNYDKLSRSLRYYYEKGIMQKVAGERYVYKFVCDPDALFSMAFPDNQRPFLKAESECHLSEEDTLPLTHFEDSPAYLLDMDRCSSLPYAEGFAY
# Summary of the method: as §1
# [12] = target: HSF1 (Homo sapiens, UniProt Q00613 1-529); conditions: protein: recombinant; tags: N-terminal GST; chain copies: 3; dsDNA, one strand shown
# Chain of HSF1 (Q00613 whole entry): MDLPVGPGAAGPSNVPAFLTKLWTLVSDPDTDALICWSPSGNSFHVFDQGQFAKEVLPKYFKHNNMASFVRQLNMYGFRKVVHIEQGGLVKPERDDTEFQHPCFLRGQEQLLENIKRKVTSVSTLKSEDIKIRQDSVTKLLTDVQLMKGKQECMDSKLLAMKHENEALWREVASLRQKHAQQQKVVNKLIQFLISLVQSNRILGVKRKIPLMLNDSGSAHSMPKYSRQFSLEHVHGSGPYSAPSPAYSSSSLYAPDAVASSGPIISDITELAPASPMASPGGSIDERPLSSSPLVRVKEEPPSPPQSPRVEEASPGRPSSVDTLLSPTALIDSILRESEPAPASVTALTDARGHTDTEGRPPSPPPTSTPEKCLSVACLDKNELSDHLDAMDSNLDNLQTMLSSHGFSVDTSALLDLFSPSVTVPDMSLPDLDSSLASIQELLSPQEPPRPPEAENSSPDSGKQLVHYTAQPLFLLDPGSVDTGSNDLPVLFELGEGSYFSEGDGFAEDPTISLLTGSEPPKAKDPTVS
# Summary of the method: as §1
# [13] = target: T8, SPIC (Homo sapiens, UniProt Q8N5J4 1-248); conditions: protein: recombinant; tags: N-terminal GST; dsDNA, one strand shown
# T8 sequence: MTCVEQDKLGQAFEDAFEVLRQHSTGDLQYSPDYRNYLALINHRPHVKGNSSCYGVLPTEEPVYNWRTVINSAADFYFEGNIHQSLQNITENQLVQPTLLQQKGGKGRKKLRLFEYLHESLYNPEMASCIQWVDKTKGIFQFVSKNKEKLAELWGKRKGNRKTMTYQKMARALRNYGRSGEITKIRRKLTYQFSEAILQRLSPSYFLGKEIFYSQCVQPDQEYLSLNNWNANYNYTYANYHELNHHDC
# Summary of the method: as §1
# [14] = target: ELF4 (Homo sapiens, UniProt Q99607 1-663); conditions: protein: recombinant; tags: N-terminal GST; dsDNA, one strand shown
# Chain of ELF4 (Q99607 whole entry): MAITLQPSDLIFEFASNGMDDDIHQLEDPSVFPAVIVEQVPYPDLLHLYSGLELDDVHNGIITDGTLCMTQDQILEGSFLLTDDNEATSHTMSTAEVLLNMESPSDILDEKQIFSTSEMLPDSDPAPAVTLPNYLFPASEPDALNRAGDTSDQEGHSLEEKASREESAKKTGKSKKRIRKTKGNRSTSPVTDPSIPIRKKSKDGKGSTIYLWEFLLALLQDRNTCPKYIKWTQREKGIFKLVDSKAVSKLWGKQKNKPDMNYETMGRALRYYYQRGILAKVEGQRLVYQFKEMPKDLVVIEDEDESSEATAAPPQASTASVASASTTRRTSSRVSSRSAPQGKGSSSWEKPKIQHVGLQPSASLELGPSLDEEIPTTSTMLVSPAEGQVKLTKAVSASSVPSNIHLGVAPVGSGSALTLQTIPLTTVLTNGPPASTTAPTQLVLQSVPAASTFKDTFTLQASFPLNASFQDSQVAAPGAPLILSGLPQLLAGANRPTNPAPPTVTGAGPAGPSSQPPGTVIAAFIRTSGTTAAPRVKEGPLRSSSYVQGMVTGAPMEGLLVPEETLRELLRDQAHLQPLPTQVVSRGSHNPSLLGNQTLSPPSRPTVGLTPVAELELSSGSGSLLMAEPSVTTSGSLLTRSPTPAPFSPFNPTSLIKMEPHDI
# Summary of the method: as §1
# [15] = target: T9, ELK4 (Homo sapiens, UniProt P28324-2 1-405); conditions: protein: recombinant; tags: N-terminal GST; dsDNA, one strand shown
# T9 sequence: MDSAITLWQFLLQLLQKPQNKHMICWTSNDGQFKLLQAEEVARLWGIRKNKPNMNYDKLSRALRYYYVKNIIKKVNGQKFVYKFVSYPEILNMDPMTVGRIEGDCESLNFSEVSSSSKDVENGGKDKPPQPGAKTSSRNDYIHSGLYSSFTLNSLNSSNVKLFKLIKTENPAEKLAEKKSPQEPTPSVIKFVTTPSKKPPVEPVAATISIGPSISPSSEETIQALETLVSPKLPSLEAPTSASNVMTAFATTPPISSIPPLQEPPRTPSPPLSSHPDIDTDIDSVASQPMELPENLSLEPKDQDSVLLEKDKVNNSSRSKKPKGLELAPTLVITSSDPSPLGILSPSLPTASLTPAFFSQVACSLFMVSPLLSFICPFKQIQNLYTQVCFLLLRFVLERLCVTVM
# Summary of the method: as §1
# [16] = target: T10, ETV2 (Homo sapiens, UniProt O00321 1-342); conditions: protein: recombinant; tags: N-terminal GST; dsDNA, one strand shown
# T10 sequence: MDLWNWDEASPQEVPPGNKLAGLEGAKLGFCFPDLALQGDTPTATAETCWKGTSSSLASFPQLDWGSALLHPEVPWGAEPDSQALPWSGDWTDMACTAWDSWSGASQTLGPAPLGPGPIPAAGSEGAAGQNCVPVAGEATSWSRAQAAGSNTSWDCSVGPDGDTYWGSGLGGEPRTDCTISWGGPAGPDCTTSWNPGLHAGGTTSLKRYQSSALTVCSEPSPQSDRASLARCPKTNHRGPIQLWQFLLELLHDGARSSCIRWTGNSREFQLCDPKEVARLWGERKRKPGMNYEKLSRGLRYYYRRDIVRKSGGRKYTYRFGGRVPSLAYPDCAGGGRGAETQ
# Summary of the method: as §1
# [17] = target: T11, ELF3 (Homo sapiens, UniProt P78545 1-371); conditions: protein: recombinant; tags: N-terminal GST; dsDNA, one strand shown
# T11 sequence: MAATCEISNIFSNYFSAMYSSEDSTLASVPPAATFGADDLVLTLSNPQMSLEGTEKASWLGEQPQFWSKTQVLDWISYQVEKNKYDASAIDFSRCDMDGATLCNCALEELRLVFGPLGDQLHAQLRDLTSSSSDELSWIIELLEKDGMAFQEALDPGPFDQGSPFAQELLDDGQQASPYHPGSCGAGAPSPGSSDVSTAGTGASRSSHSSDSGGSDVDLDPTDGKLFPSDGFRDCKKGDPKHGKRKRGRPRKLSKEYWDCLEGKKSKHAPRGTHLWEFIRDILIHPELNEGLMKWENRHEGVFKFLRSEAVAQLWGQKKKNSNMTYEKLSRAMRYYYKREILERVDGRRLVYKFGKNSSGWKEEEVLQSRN
# Summary of the method: as §1
# [18] = target: CRX (Homo sapiens, UniProt O43186 1-299); conditions: protein: recombinant; tags: N-terminal GST; dsDNA, one strand shown
# Chain of CRX (O43186 whole entry): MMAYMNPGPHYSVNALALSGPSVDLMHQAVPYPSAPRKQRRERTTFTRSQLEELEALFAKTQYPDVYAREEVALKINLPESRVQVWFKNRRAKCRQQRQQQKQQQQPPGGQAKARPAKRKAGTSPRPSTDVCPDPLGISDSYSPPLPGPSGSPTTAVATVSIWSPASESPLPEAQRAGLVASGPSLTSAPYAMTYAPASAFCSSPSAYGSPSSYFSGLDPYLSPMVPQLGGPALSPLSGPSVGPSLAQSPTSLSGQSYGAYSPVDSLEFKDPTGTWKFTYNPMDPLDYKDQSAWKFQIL
# Summary of the method: as §1
# [19] = target: ETV1 (Homo sapiens, UniProt P50549 1-477); conditions: protein: recombinant; tags: N-terminal GST; dsDNA, one strand shown
# Chain of ETV1 (P50549 whole entry): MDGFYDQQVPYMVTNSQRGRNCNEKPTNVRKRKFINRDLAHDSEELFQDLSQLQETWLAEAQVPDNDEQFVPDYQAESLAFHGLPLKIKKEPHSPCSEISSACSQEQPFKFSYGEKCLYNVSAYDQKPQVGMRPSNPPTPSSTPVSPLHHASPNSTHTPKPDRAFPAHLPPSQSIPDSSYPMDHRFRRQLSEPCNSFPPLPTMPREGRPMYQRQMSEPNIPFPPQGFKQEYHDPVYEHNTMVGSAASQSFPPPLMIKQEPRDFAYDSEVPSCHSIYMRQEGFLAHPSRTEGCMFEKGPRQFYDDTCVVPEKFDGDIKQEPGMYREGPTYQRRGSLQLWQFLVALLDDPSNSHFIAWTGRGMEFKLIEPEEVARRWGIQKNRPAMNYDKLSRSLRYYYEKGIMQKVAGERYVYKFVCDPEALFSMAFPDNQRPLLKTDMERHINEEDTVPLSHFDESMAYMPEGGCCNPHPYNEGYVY
# Summary of the method: as §1
sequence,measurement,setting,value
AACATT,binding signal,[1],"1.37 fold enrichment (6-mer frequency, TF over GST control)"
same,binding signal,[2],"1.26 fold enrichment (6-mer frequency, TF over GST control)"
same,binding signal,[3],"1.35 fold enrichment (6-mer frequency, TF over GST control)"
same,binding signal,[4],"1.25 fold enrichment (6-mer frequency, TF over GST control)"
same,binding signal,[5],"1.29 fold enrichment (6-mer frequency, TF over GST control)"
same,binding signal,[6],"1.33 fold enrichment (6-mer frequency, TF over GST control)"
same,binding signal,[7],"1.17 fold enrichment (6-mer frequency, TF over GST control)"
same,binding signal,[8],"1.34 fold enrichment (6-mer frequency, TF over GST control)"
same,binding signal,[9],"1.25 fold enrichment (6-mer frequency, TF over GST control)"
same,binding signal,[10],"1.2 fold enrichment (6-mer frequency, TF over GST control)"
same,binding signal,[11],"1.31 fold enrichment (6-mer frequency, TF over GST control)"
same,binding signal,[12],"1.99 fold enrichment (6-mer frequency, TF over GST control)"
same,binding signal,[13],"1.21 fold enrichment (6-mer frequency, TF over GST control)"
same,binding signal,[14],"1.29 fold enrichment (6-mer frequency, TF over GST control)"
same,binding signal,[15],"1.31 fold enrichment (6-mer frequency, TF over GST control)"
same,binding signal,[16],"1.29 fold enrichment (6-mer frequency, TF over GST control)"
same,binding signal,[17],"1.33 fold enrichment (6-mer frequency, TF over GST control)"
same,binding signal,[18],"1.34 fold enrichment (6-mer frequency, TF over GST control)"
same,binding signal,[19],"1.29 fold enrichment (6-mer frequency, TF over GST control)"
